Measured values from paper PMC4336329 (PLoS ONE, 2015).
The whole screen tested about 310,000 compounds, of which about 14,000 (4.5%) showed an effect of 50% or more. The effect is printed as a negative number. The entries come from a sample that favours strong results as a whole.

target: human ether-à-go-go-related gene (hERG) potassium channel (human, UniProt Q12809); experiment: primary screen, population patch clamp on CHO cells stably expressing hERG; higher = less effect of the substance
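Also: peak tail current of the secondary pulse compared with the same well before compound.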

human ether-à-go-go-related gene (hERG) potassium channel, sequence (Q12809 whole entry, looked up): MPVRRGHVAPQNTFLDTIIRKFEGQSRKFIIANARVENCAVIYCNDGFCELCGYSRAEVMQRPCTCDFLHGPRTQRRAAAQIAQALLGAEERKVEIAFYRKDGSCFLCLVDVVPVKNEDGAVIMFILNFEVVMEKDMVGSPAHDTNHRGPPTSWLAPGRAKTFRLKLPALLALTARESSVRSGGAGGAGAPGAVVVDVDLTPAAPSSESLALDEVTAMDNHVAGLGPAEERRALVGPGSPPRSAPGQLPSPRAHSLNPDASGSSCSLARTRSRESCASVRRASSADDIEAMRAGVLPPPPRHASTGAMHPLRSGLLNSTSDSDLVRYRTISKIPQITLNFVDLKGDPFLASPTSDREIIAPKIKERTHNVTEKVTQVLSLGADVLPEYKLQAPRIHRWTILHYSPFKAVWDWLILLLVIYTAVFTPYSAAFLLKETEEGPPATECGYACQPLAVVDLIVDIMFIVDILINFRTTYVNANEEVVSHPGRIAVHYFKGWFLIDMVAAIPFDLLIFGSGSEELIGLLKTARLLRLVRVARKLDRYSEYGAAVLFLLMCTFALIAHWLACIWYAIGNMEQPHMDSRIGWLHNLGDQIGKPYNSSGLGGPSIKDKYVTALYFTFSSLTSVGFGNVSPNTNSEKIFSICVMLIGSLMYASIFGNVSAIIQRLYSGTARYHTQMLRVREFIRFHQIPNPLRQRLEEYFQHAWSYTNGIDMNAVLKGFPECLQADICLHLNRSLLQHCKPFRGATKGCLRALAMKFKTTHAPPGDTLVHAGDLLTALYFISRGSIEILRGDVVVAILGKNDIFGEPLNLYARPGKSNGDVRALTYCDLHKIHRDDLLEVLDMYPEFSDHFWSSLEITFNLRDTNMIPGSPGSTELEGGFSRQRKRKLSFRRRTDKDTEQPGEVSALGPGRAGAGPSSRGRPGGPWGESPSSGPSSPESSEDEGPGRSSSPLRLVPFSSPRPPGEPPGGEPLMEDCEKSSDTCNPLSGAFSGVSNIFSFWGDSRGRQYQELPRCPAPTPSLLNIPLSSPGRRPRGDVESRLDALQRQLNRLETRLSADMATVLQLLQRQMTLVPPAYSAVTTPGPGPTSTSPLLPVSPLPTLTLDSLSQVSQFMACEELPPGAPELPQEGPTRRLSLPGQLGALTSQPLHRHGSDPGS

| SMILES | hERG current change (%, negative = inhibition) at 10uM [%] |
| --- | --- |
| CCN(CC)c1cc(NCCO)c([N+](=O)[O-])c2nonc12 | -25.1 |
| CN(C)CCCN(C(=O)c1cccc(N2C(=O)CCC2=O)c1)c1nc2cc3c(cc2s1)OCO3.Cl | -24 |
| COc1ccc(OC)c(S(=O)(=O)Nc2c(F)cccc2F)c1 | 16 |
| CC(C)CCNC(=O)c1ccc2c(c1)ncn2C1CCCCC1 | -42.8 |
| CCCCN(C(=O)CN1C(=O)C2CC=CCC2C1=O)c1c(N)n(CCC)c(=O)[nH]c1=O (centres unmarked) | 4.14 |
| Cn1cccc1C(=O)NC(=O)COC(=O)c1ccccc1O | -6.93 |
| COc1cc(NC(=O)c2ccnc(N)c2)cc(C(=O)Nc2cccc(C(F)(F)F)c2)c1 | -31.3 |
| O=C(Nc1cccc([N+](=O)[O-])c1)C1COc2ccccc2O1 (centres unmarked) | -86.3 |
| CC(=O)Nc1ccc(Oc2cc(C#N)c(C#N)cc2N2CCOCC2)cc1 | -16.9 |
| CC(NC(=O)C1CCN(S(=O)(=O)c2cnc[nH]2)CC1)c1ccccc1 (centres unmarked) | 3.81 |
| O=C(NCC1(N2CCCCC2)CCCCC1)c1ccc(NS(=O)(=O)c2ccccc2)cc1 | -44.1 |
| CCOC(=O)c1cnn2c(C)cc(-c3ccccc3)nc12 | -10.4 |
| COc1ccccc1-n1cnc2cc(C(=O)NC3CCCC3)ccc21 | -65.5 |
| CN1CCN(Cc2nc(-c3cccs3)no2)CC1c1ccccc1 (centres unmarked) | -8.45 |
| CC(Oc1cccc(Cl)c1)C(=O)Nc1ccc(S(=O)(=O)NC2=NCCCCC2)cc1 (centres unmarked) | -22.5 |
| CCN(CC)CC(=O)Nc1ccc(Oc2ccc(NC(=O)CN(CC)CC)cc2)cc1 | 17.1 |
| CCOc1ccc([N+](=O)[O-])cc1CNCCc1ccccc1.Cl | -45.5 |
| O=C(O)c1ccc2c(c1)CCC2 | 9.54 |
| NCc1nc(-c2ccc(Cl)cc2)no1 | 11.2 |
| COc1ccc(O)c(CN2CCC(n3nccc3NC(=O)CCOc3ccccc3)CC2)c1 | -60.4 |
| COc1cc2c(cc1NC(=O)c1cccnc1)CCCC2 | 14.2 |
| Cc1cc2nc(CCN3CCOCC3)n(S(=O)(=O)c3ccc(C(C)(C)C)cc3)c2cc1C | -3.7 |

| SMILES | hERG current change (%, negative = inhibition) at 10uM [%] |
| --- | --- |
| COc1ccccc1-c1cc2nc(C)c(CCC(=O)NCc3ccc(F)cc3)c(C)n2n1 | -49.7 |
| CC(C)(O)C#Cc1ccc(CN2CCCC(CO)(Cc3cccc(Cl)c3)C2)cc1 (centres unmarked) | -6.28 |
| COc1cc(NC(=O)CSc2nnnn2-c2ccccc2)cc(OC)c1OC | -0.308 |
| Cc1ccc(SC[C@H](Cc2ccccc2)N2CCN(CCc3ccccc3)CCC2=O)cc1 | -17.9 |
| COc1ccc(NC(C)=O)cc1NC(=O)CN1CCN(c2ccccn2)CC1 | 10.3 |
| COc1cc(OC)c(C(=O)NNC(=S)NC2CCCCC2)cc1OC | 16.6 |
| CCOC(=O)C1(Cc2cccc(F)c2)CCN(C(=O)C2CCOCC2)CC1 | -15 |
| CC(C)Cc1ccc(C(C)C(N)=NCCc2ccccc2)cc1.Cl (centres unmarked) | -67.5 |
| COc1ccc(C(=S)N2CCN(c3cccc(Cl)c3)CC2)c(OC)c1 | 3.25 |
| O=c1c2c(ncn2C2CCCC2)n(Cc2ccccc2)c(=O)n1CCOc1ccccc1 | -8.64 |
| CCN(CC)CCOCCOc1ccc(Cl)c2ccccc12 | -68 |
| O=C(Nc1ccc(Br)cn1)c1cccc2ccccc12 | 12.2 |
| CC(Oc1coc(CN2CCN(C(=O)c3ccco3)CC2)cc1=O)c1ccccc1 (centres unmarked) | 11.5 |
| Cc1ccc(-c2csc(=Nc3cccnc3)n2CCCn2ccnc2)cc1C | -70.2 |
| O=C(c1ccc2c(=O)n3c(nc2c1)CCC3)N1CCN(S(=O)(=O)c2cccc(F)c2)CC1 | -4.8 |
| COc1ccccc1Nc1nc(N)nc(CSC(=S)N2CCN(c3ccccc3)CC2)n1 | 6.86 |
| CN(C)CCCN(C(=O)c1ccc(C(=O)c2ccccc2)cc1)c1nc2ccc(F)cc2s1 | -74.9 |
| FC(F)(F)c1cccc(N2CCN(Cc3cccnc3)CC2)c1 | -8.03 |
| O=S(=O)(c1ccc2c(c1)nc(COc1ccc(Cl)cc1)n2CC1CCCO1)N1CCOCC1 (centres unmarked) | -65.2 |
| Cc1cc(C)nc(SCc2nnc(SCC(=O)Nc3nccs3)n2Cc2ccco2)n1 | -25 |
| CCCCN(Cc1ccccc1)C1CCN(Cc2ccccc2)CC1 | -53.5 |
| Cl.O=C(NN1CCN(Cc2ccccc2Cl)CC1)c1ccc(Cl)cc1 | -10.6 |

| SMILES | hERG current change (%, negative = inhibition) at 10uM [%] |
| --- | --- |
| CN(CCOc1ccccc1)C(=O)c1ccc(F)c(S(=O)(=O)N2CCOCC2)c1 | -10.8 |
| [N-]=[N+]=CC(=O)CNC(=O)[C@@H](Cc1ccccc1)N1C(=O)c2ccccc2C1=O | 6.66 |
| CCN(CC)P(=S)(c1c(C)nc2ccccn12)c1c(C)nc2ccccn12 | -9.33 |
| CCCCN1C(=O)/C(=C2/Sc3ccc(OC)cc3N2CC)SC1=S | 25.5 |
| COc1cc(NC(=O)c2ccc(COCC(F)(F)F)cc2)cc(OC)c1OC | 1.25 |
| COc1ccc(CCNC(=O)C2CCCN2C(=O)Nc2cccc(C(C)=O)c2)cc1OC (centres unmarked) | -3.26 |
| OCCCc1nc2n(n1)C(c1cccs1)C=C(c1ccccc1)N2 (centres unmarked) | -38.5 |
| CN(C)C1=NC[C@H](Cc2ccccc2)N1CCc1ccc(F)cc1 | -60.6 |
| CCc1nnc(NC(=O)CCN2C(=O)c3ccccc3S2(=O)=O)s1 | 17.3 |
| Cc1cc(C)c(S(=O)(=O)N2CCN(C(=O)C3COc4ccccc4O3)CC2)c(C)c1 (centres unmarked) | -17 |
| CCCCN(CCCNC(=O)c1ccc2nc(N3CCOCC3)sc2c1)Cc1ccccc1 | -62 |
| O=C(NCc1nc2ccccc2[nH]1)C1=C[C@H](c2coc3ccccc3c2=O)C[C@H](OCc2ccc(CO)cc2)O1 | -21.5 |
| Clc1ccc(CSc2nnc(-c3ccccn3)n2Cc2ccco2)c(Cl)c1 | -5.15 |
| O=C1C2CC=C(Cl)CC2C(=O)N1CCC[n+]1cccc2ccccc21 (centres unmarked) | 8.95 |
| O=C(CCC1CCCN(c2ncccn2)C1)N1CCN(c2ccccn2)CC1 (centres unmarked) | -23 |
| CCN(Cc1ccccc1)S(=O)(=O)c1ccc(C(=O)N(CCCN(C)C)c2nc3ccc(F)cc3s2)cc1.Cl | -12.6 |
| COc1cc(/C=C2\C(=O)N(CCC#N)N=C2C)ccc1OCC(=O)Nc1ccccc1 | -7.3 |
| O=C(c1ccc(CS(=O)c2cccc(Cl)c2)o1)N1CCOCC1 (centres unmarked) | 10.8 |
| COCCn1nnnc1CN1CCC(NC(=O)Nc2cccc(OC)c2)CC1 | 8.3 |
| C(#Cc1ccccc1)CN1CCN(c2ccccn2)CC1.Cl | -8.88 |
| Cc1ccc(N2C(=O)C3C4C=CC(C4)C3C2=O)cc1C (centres unmarked) | 13.3 |
| Cc1nc(SCC(=O)NC(=O)NC(C)(C)C)nc(C)c1C | -8.95 |

| SMILES | hERG current change (%, negative = inhibition) at 10uM [%] |
| --- | --- |
| O=C(/C=C/c1cccc([N+](=O)[O-])c1)N1CCN(c2ccc(F)cc2)CC1 | -56.7 |
| Cc1ccc(O)c(CNCCNCc2cc(C)ccc2O)c1 | -11.9 |
| Cc1ccc(OCCCCNC(C)c2ccccc2)c(C)c1 (centres unmarked) | 2.1 |
| O=C(CCN1C(=O)c2ccccc2C1=O)Nc1sc2c(c1C(=O)NCc1ccco1)CCCC2 | -13.2 |
| O=C(O)CCSc1nnc(-c2cccnc2)n1-c1ccccc1 | 11.2 |
| N#C/C(=C\c1ccc(N2CCOCC2)o1)C(=O)NCCc1ccccc1 | -57.9 |
| Clc1ncnc2scc(-c3ccc(Br)cc3)c12 | 7.97 |
| CCn1c(SCc2ccc(F)cc2)nnc1-c1nn(-c2ccccc2)ccc1=O | -35.1 |
| COc1ccc(N(CC(=O)Nc2ccc(C(N)=O)cc2)S(=O)(=O)c2ccc(C)c([N+](=O)[O-])c2)cc1 | 24 |
| Cc1oc(-c2cccc(Cl)c2)nc1CS(=O)(=O)CC(=O)NCc1ccco1 | -28.2 |
| CCCCN(C)CCN1C(=O)C2C(C(=O)Nc3cccc(OC)c3)C3C=CC2(O3)C1C(=O)NC1CCCCC1C (centres unmarked) | -14.7 |
| Clc1ccc(-c2cn(-c3ccccc3)c3[n+]2CCS3)cc1.[Br-] | -59.4 |
| CCC(N=c1cc(-c2ccc(OC)cc2)oc2ccc(C)cc12)C(=O)O (centres unmarked) | -74.4 |
| CC(=O)N1CCN(C(=O)c2cccc(S(=O)(=O)N3CCN(c4ccc(F)cc4)CC3)c2)CC1 | -20.1 |
| CC(C)CNS(=O)(=O)c1ccc(OCC(=O)NCC2CCCO2)c(Cl)c1 (centres unmarked) | -4.3 |
| N#Cc1nc(COc2ccccc2F)oc1NCCCn1ccnc1 | -42.5 |
| CC(C)Nc1nnc(SCC(=O)Nc2ccc3c(c2)C(=O)c2ccccc2C3=O)s1 | -2.55 |
| CC(C)C[C@@H](CN=[N+]=[N-])N1CCN(CC(C)C)CCC1=O | -3.55 |
| CSc1nnc(SCC#N)s1 | 8.95 |
| Cc1ccc(C)c(CN2CCC(n3nccc3NC(=O)C3CCCC3)CC2)c1 | -69.9 |
